Test results taken from PubChem BioAssay AID862 (The Scripps Research Institute Molecular Screening Center, 2007).
The campaign covered roughly 190,000 compounds. About 1,700 (0.89%) were called active.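 How the source made its calls: active means inhibition above the mean inhibition across all screened compounds plus 3 SD (cut at about 44% in these data); inactive means the rest.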 Only a selection was taken, and actives are over-represented in it overall.

Experiment: IL-6 driven STAT3 reporter inhibitors, primary screen, U3A cells, luciferase, luminescence, MLSCN library (AID 862);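 further: 0% = DMSO only wells and 100% = 100 µM nifuroxazide control wells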
Conditions: IL-6 STAT3-luciferase reporter, at 5.5 µM, hits give high values, host cell line lacks STAT1

| Compound | inhibition |
| --- | --- |
| CC1CCCN(S(=O)(=O)c2ccc(N(C(=O)c3cnccn3)C(C(=O)NC3CCCCC3)c3cccs3)cc2)C1 (stereo unspecified) | 5.3% (inactive) |
| O=C(Nc1ccn(Cc2ccccc2)n1)c1cccc(F)c1 | 12.5% (inactive) |
| N#Cc1nc(-c2ccc(OCc3ccccc3)cc2)oc1NCCCN1CCOCC1 | 14.7% (inactive) |
| O=c1oc(/C=C/c2ccccc2)nc2ccccc12 | 44.2% (active) |
| O=c1c2c(nc3cc(-c4cccc(Cl)c4)[nH]n13)CCCC2 | 65.7% (active) |
| COc1ccc(C2=NOC(COC(=O)c3ccc4ccccc4n3)C2)cc1 (stereo unspecified) | -2.7% (inactive) |
| OCCNCc1cccc(OCc2ccccc2Cl)c1 | -9.4% (inactive) |
| CC(OC(=O)c1ccc2ccccc2n1)C(=O)c1ccccc1 (stereo unspecified) | -6.4% (inactive) |
| O=C(NC1(C(F)(F)F)NC(=O)N(C2CCCCC2)C1=O)c1ccco1 (stereo unspecified) | 12.1% (inactive) |
| CCC(=O)c1ccc(OCC(O)Cn2nc(C)c(C(C)=O)c2C)cc1 (stereo unspecified) | 22.7% (inactive) |
| COC(=O)COc1ccc(S(=O)(=O)Nc2ccc(NC(C)=O)cc2)cc1 | -2% (inactive) |
| CC(=O)Nc1cccc(C(=O)Nc2nc(C)cs2)c1 | 10.2% (inactive) |
| O=c1c2c(nc3nc[nH]n13)CCC2 | -1.5% (inactive) |
| O=C1CCCN1CCCNc1ncnc2c1[nH]c1ccccc12 | -56.6% (inactive) |
| Cc1cc(C(=O)CSc2nc(N)cc(=O)[nH]2)c(C)n1CCc1ccc(Cl)cc1 | 43.7% (active) |
| CCC(=O)NC(=Nc1nc2ccccc2s1)NC(=O)CC | 12.8% (inactive) |
| O=C(COC(=O)CCc1ccc(S(=O)(=O)N2CCOCC2)cc1)Nc1cccc(Cl)c1 | -7.6% (inactive) |
| CCc1ccc(-n2c(SCc3cc(=O)n4cc(Br)ccc4n3)nc3[nH]ncc3c2=O)cc1 | 9.7% (inactive) |
| O=C(c1ccccc1)c1ccc(OCC(O)CN2CCCC2)cc1 (stereo unspecified) | -2.9% (inactive) |
| Cc1ccc(C2CCN(C(=S)Nc3cccc(Cl)c3)C2)cc1 (stereo unspecified) | 0.7% (inactive) |
| Cc1nc(CNS(=O)(=O)c2cccnc2)cs1 | 5.7% (inactive) |
| O=C(Nc1nc2ccc([N+](=O)[O-])cc2s1)c1ccc(S(=O)(=O)N2CCCc3ccccc32)cc1 | 21.1% (inactive) |
| COCCC(=O)Nc1ccc2c(c1)CN(C(=O)CCOC)CC2 | -5.3% (inactive) |
| COc1cccc(C(=O)Nc2cccnc2)c1OC | 2.9% (inactive) |
| Cc1noc(NS(=O)(=O)c2ccc(N/C=C/C(=O)c3ccccc3)cc2)c1C | -6.5% (inactive) |
| COc1ccc2oc(-c3cccc(NC(=O)CSc4ccc(Cl)cc4)c3)nc2c1 | -4.6% (inactive) |

| Compound | inhibition |
| --- | --- |
| O=C1N/C(=C/c2cccs2)C(=O)N1Cc1ccc(F)cc1 | -0.7% (inactive) |
| Cc1ccc(S(=O)(=O)Nc2ccc3ncccc3c2)cc1 | 49.6% (active) |
| CN(c1nc2ccccc2n2c(-c3ccco3)nnc12)S(=O)(=O)c1ccccc1 | 4.1% (inactive) |
| O=C(CCc1ccccc1)NCCc1cccs1 | 4.7% (inactive) |
| COc1ccc(C(=O)Nc2ccccc2C(=O)N/N=C/c2ccc(O)c(OC)c2)cc1 | 106% (active) |
| COC(=O)CC1=NN(c2ccccc2)C(=O)C1 | 3.8% (inactive) |
| O=C(CSc1nc2ccccc2c(=O)n1CCCO)N1CCc2ccccc21 | 12.6% (inactive) |
| O=C1NC(Nc2nc3ccccc3s2)(C(F)(F)F)C(=O)N1C1CCCCC1 (stereo unspecified) | 48.9% (active) |
| CCCCC(O)(CCCC)C(=O)NN(C(=O)CCl)c1ccccc1 | 2.7% (inactive) |
| Brc1ccc2nc(N3CCCC3)sc2c1 | 30.3% (inactive) |
| O=C(Nc1ccccc1F)c1ccc(Cn2cc(Br)cn2)cc1 | 14.9% (inactive) |
| COc1cc(N=Cc2c(O)[nH]c3ccccc23)cc(OC)c1OC | 56% (active) |
| COc1ccccc1Oc1ccc(S(=O)(=O)Nc2cccnc2)cc1 | 48.9% (active) |
| CN(c1ccc2nc3ccccc3c(=O)n2n1)C1CCCCC1 | 105% (active) |
| Cc1ccccc1NC(=O)CN1C(=O)N/C(=C\c2cccn2-c2cccc(C(=O)O)c2)C1=O | 6% (inactive) |
| COc1cc(SC)ccc1C(=O)NCCOc1ccccc1Cl | -8.5% (inactive) |
| Cn1c(-c2ccc(C(=O)c3ccccc3)s2)nc2ccccc21 | 49.1% (active) |
| COC(=O)c1sc(NC(=O)c2ccc(OC)cc2OC)nc1C | 86% (active) |
| COc1ccc(Nc2ncc(F)c(N3CCOCC3)n2)cc1 | 50.7% (active) |
| Clc1ccc2nc(CSc3ccccc3)cn2c1 | 62.7% (active) |
| Cc1ccc(CNC(=O)c2cccnc2Cl)cc1 | 3.5% (inactive) |
| CCCC(c1nnnn1C(C)(C)C)N1CCN(Cc2ccccc2)CC1 (stereo unspecified) | -0.6% (inactive) |
| COc1ccccc1CNC(=O)CCn1c(=O)sc2ccccc21 | -0.6% (inactive) |
| Cc1cc(C)c2c(n1)sc1c(=O)n(-c3ccccc3)c(=O)[nH]c12 | 1.2% (inactive) |
| Cc1cccc(C)c1Nc1nnc(SCC(=O)Nc2sccc2C#N)s1 | 6.5% (inactive) |
| CN(C)S(=O)(=O)c1ccc(NC(=O)COC(=O)c2n[nH]c3ccccc23)cc1 | 49.3% (active) |

| Compound | inhibition |
| --- | --- |
| O=C(Nc1ccc2cn[nH]c2c1)c1ccc(S(=O)(=O)N2CCOCC2)cc1 | -32.5% (inactive) |
| CCn1c2ccccc2c2cc(NC(=O)COC(=O)c3cc(S(=O)(=O)N4CCCCC4)ccc3Cl)ccc21 | 4% (inactive) |
| COc1ccc(N2C(=O)C(O)C2c2ccc(C)cc2)cc1 (stereo unspecified) | -18.4% (inactive) |
| c1ccc(Nc2nc(-c3ccncc3)cs2)nc1 | 9.9% (inactive) |
| COc1cccc2sc(NNC(=O)c3nc4ccccc4s3)nc12 | -23.2% (inactive) |
| C=CCNc1scc(-c2ccccc2)[n+]1CC=C | 4.7% (inactive) |
| Cc1cc(C(=O)NNC(=O)c2cccc(S(=O)(=O)N3CCOCC3)c2)c2ccccc2n1 | 10% (inactive) |
| O=S(=O)(NC1CC1)c1ccc2c3c(cccc13)CC2 | 11.9% (inactive) |
| COc1cc(NS(=O)(=O)c2ccc(NC(C)=O)cc2)cc(OC)c1 | 38% (inactive) |
| COc1ccc(OCc2cccc(C(=O)N3CCCC3)c2)cc1 | 29% (inactive) |
| Cc1noc(C)c1COc1cccc(C(=O)Nc2cccnc2)c1 | 14.6% (inactive) |
| Cn1ccc(=NC=C(C#N)C#N)c2ccccc21 | 1.3% (inactive) |
| C/C(=N\NC(=O)CNC(=O)C(c1ccccc1)c1ccccc1)c1ccc(C)cc1 | -6.9% (inactive) |
| CCN(CC)c1ccc(/C=N/Nc2nc(C)cc(=O)[nH]2)cc1 | 46.4% (active) |
| Cc1ccc2nc(-c3ccncc3)cc(C(=O)Nc3ccc4c(c3)OCCO4)c2c1 | 26.4% (inactive) |
| CCOc1ncccc1C(=O)OCc1cn2cc(Cl)ccc2n1 | 12.3% (inactive) |
| O=C(O)c1ccc(N/N=C/c2ccc3ncccc3c2)cc1 | 69.5% (active) |
| Cc1nc2ccccc2cc1OCc1ccc(F)cc1 | 73% (active) |
| Cc1ccc(-c2csc(NC(=O)Cc3cccs3)n2)cc1C | 12.1% (inactive) |
| c1ccc(-c2[nH]ncc2-c2nc3ccccc3[nH]2)cc1 | 15.2% (inactive) |
| O=C(Nc1nc(-c2ccc3c(c2)OCO3)cs1)c1ccncc1 | 64.6% (active) |
| c1csc(-c2nc(-c3ccncc3)no2)c1 | 16.8% (inactive) |
| Cc1cc(C)cc(OCC(=O)Nc2ccc(S(=O)(=O)Nc3ccccn3)cc2)c1 | -0.1% (inactive) |
| O=C(NCCOc1ccccc1)c1ccccc1 | 20.1% (inactive) |
| CC(Sc1nc(-c2ccccc2)cc(C(F)(F)F)n1)C(=O)Nc1ccc2c(c1)OCO2 (stereo unspecified) | -2.7% (inactive) |
| Cc1cccc(NC(=O)c2cc([N+](=O)[O-])ccc2N2CCN(C)CC2)c1 | 6.2% (inactive) |

| Compound | inhibition |
| --- | --- |
| O=C(CN1C2=NCCN2c2ccccc21)c1cccs1 | 0% (inactive) |
| COc1ccc(C(=O)Nc2ccc(S(=O)(=O)NC(C)C)cc2)cc1 | -0.4% (inactive) |
| Cn1c(SCC(=O)N2CCCc3ccccc32)nc2ccccc2c1=O | 62.3% (active) |
| CCC(=O)Nc1ccc2c(c1)nc(CCN1CCN(C)CC1)n2C | 9.8% (inactive) |
| Cc1nc2cc(NC(=O)NC3CC3)ccc2n1C | 7.5% (inactive) |
| CCN(CC)c1ccc(/C=N/Nc2nc(C)cc(C)n2)c(O)c1 | 16% (inactive) |
| CCN(CC)S(=O)(=O)c1ccc2nc(COC(=O)c3n[nH]c4ccccc34)[nH]c2c1 | 19.1% (inactive) |
| Cc1nn(CC#N)c(=O)n1N(C)c1ncc(C(F)(F)F)cc1Cl | 6.6% (inactive) |
| Cc1cc(N/C=C\C(=O)c2ccc(Cl)c(Cl)c2)no1 | -7.8% (inactive) |
| CC(=O)Nc1ccc(C(=O)CSc2nnc(Cc3ccccc3)o2)cc1 | 0.2% (inactive) |
| O=C(Nc1cccc(S(=O)(=O)N2CCCCC2)c1)c1ccc2c(c1)OCO2 | 11.4% (inactive) |
| CC(=O)NC(=S)NNC(=O)c1ccc(Br)cc1 | -0.5% (inactive) |
| CN(CCc1ccccn1)C(=O)CCC1CCCN(Cc2ccccc2OC(F)F)C1 (stereo unspecified) | 4.3% (inactive) |
| CC(C)Oc1ccc(CCc2nnc(SCC(=O)O)n2-c2ccccc2)cc1 | 13.3% (inactive) |
| Cn1c(CCCOc2ccc(Cl)cc2Cl)n[nH]c1=S | 9.7% (inactive) |
| S=C(NN=C1CCN(Cc2ccccc2)CC1)NC1CCCCC1 | -0.1% (inactive) |
| COC(=O)CCNC(=O)c1ccc2[nH]c(C)c(C)c2c1 | 11% (inactive) |
| O=C(Nc1ccc2c(c1)OCCO2)c1ccncc1 | -8.8% (inactive) |
| N=c1n(CCc2ccccc2)c2ccccc2n1Cc1ccccc1F | 0.2% (inactive) |
| Cc1cc(C)c2[nH]c(=O)c(CN(Cc3ccccc3)C(=S)NCCCN(C)C)cc2c1 | -4.1% (inactive) |
| Cc1ccc(-c2cn3cc(C)ccc3n2)cc1 | 103% (active) |
| COc1ccc(-c2nn(C)c(=O)c3ccccc23)cc1NC(=O)COc1ccccc1 | 38.1% (inactive) |
| COc1cc2c(cc1O)[C@H](Cc1ccc(Oc3cc(C[C@@H]4NCCc5cc(OC)c(O)cc54)ccc3O)cc1)NCC2 | -0.3% (inactive) |
